Assay outcomes deposited in PubChem BioAssay by National Center for Advancing Translational Sciences (NCATS).
In the library only some 12% were active in any assay of this set; here they are far more common.
PLK1 PBD block: inhibitors of human PLK1 polo-box domain binding; AID 720504; Plk1 PBD binding of FITC phosphopeptide, fluorescence polarization; Potency, µM, for the others: max response, negative = inhibition, hits mostly inhibitors; 2.8% of 360,000 active; P53350; note: series mostly up to about 57 µM; % is set by controls: 0 for no effect and ±100 for the full control effect; nearly all actives have a fitted effect of over 65% in size
G9a inh: G9a (human) methyltransferase inhibition | Q96KQ7 | G9a H3K9 monomethylation, AlphaScreen, 2 h | Potency, µM (highest dose often 102 µM), for the others: top-dose activity, negative = inhibition, hits mostly inhibitors | 8.8% of 350,000 active | AID 504332; note: % is set by controls: 0 for no effect and ±100 for the full control effect; nearly all actives have a fitted effect of over 75% in size
Target sequence (Q96KQ7 913-1193 limits assumed): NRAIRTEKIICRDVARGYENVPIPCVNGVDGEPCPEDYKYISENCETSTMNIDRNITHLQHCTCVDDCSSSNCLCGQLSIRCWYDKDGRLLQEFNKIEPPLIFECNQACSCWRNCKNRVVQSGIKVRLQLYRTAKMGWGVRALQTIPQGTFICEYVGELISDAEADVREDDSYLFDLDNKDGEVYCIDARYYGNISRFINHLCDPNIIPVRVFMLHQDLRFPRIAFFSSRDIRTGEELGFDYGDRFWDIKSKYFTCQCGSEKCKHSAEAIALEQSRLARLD
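Methyltransferase reactions run at room temperature for 2 h (20 nM enzyme, 500 nM biotin-H3K9 peptide, 20 uM SAM) after a 15 min compound preincubation; product detected by AlphaScreen beads and anti-H3K9me1 antibody.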
HP1b binding inh: blocks HP1-beta chromodomain binding to methylated histone tails; Potency, µM (top dose mostly 114 µM), inactives show top-dose activity change, negative = inhibition, hits mostly inhibitors; P83916; AlphaScreen HP1-beta / biotin-H3K9me3 peptide binding; 0.56% of 390,000 active; note: nearly all actives have a fitted effect of over 70% in size
Target sequence (P83916 whole entry, looked up): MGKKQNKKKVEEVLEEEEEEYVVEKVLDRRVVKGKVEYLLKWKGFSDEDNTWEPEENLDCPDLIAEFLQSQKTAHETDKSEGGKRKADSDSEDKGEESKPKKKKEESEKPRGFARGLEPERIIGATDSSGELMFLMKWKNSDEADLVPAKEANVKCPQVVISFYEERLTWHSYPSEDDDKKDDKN
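Compound inhibition of the preformed complex between 50 nM HP1-beta and 50 nM biotinylated H3K9me3 peptide was read by AlphaScreen. Buffer was PBS pH 7.4 with 0.01% Tween-20. Incubations ran 30 min at room temperature, with 10 ug/mL donor/acceptor beads.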
Sfp PPTase inh: inhibitors of Bacillus subtilis Sfp phosphopantetheinyl transferase. Q9F4F7. Biochemical Sfp PPTase activity, qHTS. Potency, µM, for inactives: largest response in the series, negative = inhibition, hits mostly inhibitors. 3.5% of 310,000 active. AID 1490;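 note: the enzyme is Sfp with the accession as filed and its product quenches rhodamine fluorescence; 0% = enzyme reaction without inhibitor and -100% = no enzyme wells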
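Sfp 15 nM + cpd, 15 min RT; start w/ rhodamine-CoA 5 uM, BHQ-2-YbbR 12.5 uM (final); 50 mM Hepes pH 7.6, 10 mM MgCl2, 0.01% NP-40, 0.01% BSA; read 525/598 nm at 0 and 30 min.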
BAZ2B block: BAZ2B (human) inhibition. Q9UIF8. 4.4% of 360,000 active. Potency, µM (titrated, usually from 114 µM), for inactives: at the highest dose activity change, negative = inhibition, actives largely listed as inhibitors. AlphaScreen BAZ2B-H3K14Ac peptide displacement; note: % is set by controls: 0 for no effect and ±100 for the full control effect; nearly all actives have a fitted effect of over 60% in size
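AlphaScreen displacement: compounds (up to 110uM) incubated 30 min at room temperature with a preformed 50 nM BAZ2B/50 nM biotinylated H3K14Ac peptide complex in PBS pH 7.4 with Tween-20. Donor and acceptor beads at 10 ug/mL final added, 20 min light-protected before reading.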
JMJD2A Tudor inh: blocks the human JMJD2A Tudor domain | AlphaScreen JMJD2A-Tudor / H3K4me3 peptide binding | 4.4% of 390,000 active | O75164 | Potency, µM (titrated, usually from 114 µM), without a hit: top-dose activity change, negative = inhibition, hits mostly inhibitors; note: % is set by controls: 0 for no effect and ±100 for the full control effect; nearly all actives have a fitted effect of over 50% in size
An asterisk follows results filed as active; ? = inconclusive; · = not tested or not shown; [ ] = another dose, or the depositor's remark. Calls come from the whole dose curve; as a rule, active = well fitted curve in the direction sought with a large enough effect; inconclusive = small, poorly fitted or top-dose-only effect, or another doubt; inactive = no such curve, though single readings can be large; an effect the other way counts as inactive or inconclusive. Potency is the fitted concentration of half-maximal effect.

SMILES	PLK1 PBD block	G9a inh	HP1b binding inh	Sfp PPTase inh	BAZ2B block	JMJD2A Tudor inh
CC12CCC3C(CCC4CC(O)CCC43C)C1CC=C2c1ccccc1 (centres undefined)	·	·	·	7%	·	·
CCOC(=O)Cc1csc(NC(=O)NC2(C(F)(F)F)Oc3ccccc3O2)n1	12µM*	8.9µM*	13%	45µM*	?	-6%
COc1ccc(CCNC(=O)c2cc(-c3ccccc3OC)on2)cc1OC	0%	?	11%	-10%	-4%	-27%
NC(=O)c1cc([N+](=O)[O-])ccc1NCc1cnccn1	-1%	-6%[2.33 µM]	22%	·	15%	-17%
CCOc1ccccc1Nc1ncnc2c1c(-c1ccccc1)cn2-c1ccc(OC)cc1	·	-14%[59 µM]	-6%	·	-29%	-16%
CN(CCO)CCOCCOc1cccc2ccccc12	-12%	?	?	?	·	10µM*
O=[n+]1c2c(n([O-])c3c1CCCC3)CCCC2	-2%	1%[59 µM]	14%	7%	4%	-3%
O=C(NNc1cc(C(F)(F)F)ccc1Cl)c1ccc(=O)[nH]c1	-21%	-32%	2%	56µM*	4%	-14%
Cc1c(C(=O)O)cccc1-n1c(C)cc(/C=N/Nc2ccc([N+](=O)[O-])cn2)c1C	?	45µM*	-29%	32µM*	45µM*	-2%[11.4 µM]
Cc1ccc(NC(=O)CCCc2ccccc2)nc1	-20%	-5%	26%	6%	-18%	-12%
Cn1cc(CN(C(=O)Nc2ccccc2)C2CCCCC2)c2ccccc21	·	?	-9%	·	·	?
Cc1cc(C)c(OCC(=O)N(Cc2ccc(N(C)C)cc2)Cc2ccco2)c(C)c1	·	13µM*	?	·	8.9µM*	20µM*
CCCc1nc2oc(C(=O)c3ccccc3)c(N)c2c2c1COC(C)(C)C2	0%	?	35%	15%	-4%	0%
Cc1ccc(N=Cc2cc(Cc3ccccc3Cl)cc([N+](=O)[O-])c2O)c(O)c1	?	32µM*	?	50µM*	25µM*	14µM*
Cc1cc(C)c(C)c(S(=O)(=O)N2CCN(S(=O)(=O)c3ccc4c(c3)OCCO4)CC2)c1C	·	·	·	·	·	-32%
